Laboratory results from the supplement of paper PMC13380429.

How the values were obtained:
[1] = test system: Vero E6 infected with SARS-CoV-2; experiment: morphology score (similarity to uninfected cells); higher = more like uninfected cells; conditions: 24 h
[2] = test system: Vero E6 infected with SARS-CoV-2; experiment: SARS-CoV-2 infection rate relative to infected DMSO; higher = more infection, active = 60 or less; conditions: 24 h

CC(=O)c1ccc(NS(C)(=O)=O)c(Oc2ccc(F)cc2F)c1 (10 µM)
morphology score [1]: 0.115 | SARS-CoV-2 infection rate [2]: 92.5% (inactive)

O=C1C(=O)N(Cc2ccc(Cl)c(Cl)c2)c2ccccc21 [apoptosis-activator-II] (10 µM)
morphology score [1]: 0.0389 | SARS-CoV-2 infection rate [2]: 104% (inactive)

CC(C)CC(=O)Nc1n[nH]c2c1CN(C(=O)C1CCN(C)CC1)C2(C)C (10 µM)
morphology score [1]: 0.099 | SARS-CoV-2 infection rate [2]: 113% (inactive)

O=C(O)c1c(Sc2ccccc2)c2cc(Cl)ccc2n1Cc1ccc(Cl)cc1 (10 µM)
morphology score [1]: 0.149 | SARS-CoV-2 infection rate [2]: 102% (inactive)

O=C(O)C1=CCCNC1 [guvacine] (10 µM)
morphology score [1]: 0.2 | SARS-CoV-2 infection rate [2]: 93% (inactive)

NC(=O)CN1C=CCC(C(N)=O)=C1 [caricotamide] (10 µM)
morphology score [1]: 0.109 | SARS-CoV-2 infection rate [2]: 106% (inactive)

COc1cc2c(=O)c(-c3ccc(O)cc3)coc2cc1O [glycitein] (10 µM)
morphology score [1]: 0.00478 | SARS-CoV-2 infection rate [2]: 110% (inactive)

O=C(O)COc1cccc(-c2ocnc2-c2nc(-c3ccccc3)c(-c3ccccc3)o2)c1 (10 µM)
morphology score [1]: 0.194 | SARS-CoV-2 infection rate [2]: 102% (inactive)

CCN1CCN(C(=O)Cc2ccc(Nc3ncc(F)c(Nc4ccc(C(=O)Nc5ccccc5Cl)cc4)n3)cc2)CC1 [aurora-a-inhibitor-i] (10 µM)
morphology score [1]: -0.072 | SARS-CoV-2 infection rate [2]: 86% (inactive)

O=C(NCCN1CCC2(CC1)C(=O)NCN2c1cccc(F)c1)c1ccc2ccccc2c1 (10 µM)
morphology score [1]: 0.766 | SARS-CoV-2 infection rate [2]: 26% (active)

CCCCOc1ccc(C(=O)CCN2CCCCC2)cc1 [dyclonine] (10 µM)
morphology score [1]: 0.347 | SARS-CoV-2 infection rate [2]: 91.5% (inactive)

CCOc1ccccc1OC(c1ccccc1)C1CNCCO1 (centres undefined) [reboxetine] (10 µM)
morphology score [1]: -0.0871 | SARS-CoV-2 infection rate [2]: 113% (inactive)

c1ccc(C2CN3CCSC3=N2)cc1 (centres undefined) [tetramisole] (10 µM)
morphology score [1]: 0.191 | SARS-CoV-2 infection rate [2]: 104% (inactive)

Oc1cccc(-c2c3nc(c(-c4cccc(O)c4)c4ccc([nH]4)c(-c4cccc(O)c4)c4nc(c(-c5cccc(O)c5)c5ccc2[nH]5)CC4)C=C3)c1 [temoporfin] (0.833333 µM)
morphology score [1]: -0.0311 | SARS-CoV-2 infection rate [2]: 111% (inactive)

COc1ccc(CC2NCCc3cc(OC)c(OC)cc32)cc1OC (centres undefined) [tetrahydropapaverine] (10 µM)
morphology score [1]: -0.026 | SARS-CoV-2 infection rate [2]: 108% (inactive)

Cc1ccc(C(=O)Cn2c3c(sc2=N)CCCC3)cc1 [pifithrin-alpha] (10 µM)
morphology score [1]: -0.224 | SARS-CoV-2 infection rate [2]: 108% (inactive)

N[C@@H](C(=O)O)c1nn[nH]n1 (racemic) [tetrazol-5-yl-glycine-(RS)] (10 µM)
morphology score [1]: 0.03 | SARS-CoV-2 infection rate [2]: 98% (inactive)

CC(C)c1ccc(C(=O)c2cccs2)c(SCCCCCCCCN(C)C)n1 (0.833333 µM)
morphology score [1]: 0.361 | SARS-CoV-2 infection rate [2]: 94.5% (inactive)

CCOC(N)=O [urethane] (10 µM)
morphology score [1]: -0.0716 | SARS-CoV-2 infection rate [2]: 106% (inactive)

CCOC(=O)C1=C(COCCN)NC(C)=C(C(=O)OC)C1c1ccccc1Cl (centres undefined) [amlodipine] (10 µM)
morphology score [1]: 0.697 | SARS-CoV-2 infection rate [2]: 47% (active)

NCCS(=O)(=O)O [taurine] (10 µM)
morphology score [1]: 0.19 | SARS-CoV-2 infection rate [2]: 94.5% (inactive)

Cc1c(C(=O)NC2CCCCC2)sc2nc3ccc(N)cc3n12 (10 µM)
morphology score [1]: 0.0842 | SARS-CoV-2 infection rate [2]: 105% (inactive)

CCCCNc1c(C(=O)OCC)c(C)nc2c1cnn2CC [tracazolate] (10 µM)
morphology score [1]: 0.174 | SARS-CoV-2 infection rate [2]: 92.5% (inactive)

CC(C)CN(C[C@@H](O)[C@H](Cc1ccccc1)NC(=O)O[C@H]1CCOC1)S(=O)(=O)c1ccc(N)cc1 [amprenavir] (10 µM)
morphology score [1]: 0.0911 | SARS-CoV-2 infection rate [2]: 110% (inactive)

Cc1cc(C(=O)NOCCO)c(Nc2ccc(I)cc2F)n(C)c1=O (10 µM)
morphology score [1]: -0.0952 | SARS-CoV-2 infection rate [2]: 107% (inactive)

CCC(COC(=O)c1cc(OC)c(OC)c(OC)c1)(c1ccccc1)N(C)C (centres undefined) [trimebutine] (10 µM)
morphology score [1]: 0.103 | SARS-CoV-2 infection rate [2]: 91% (inactive)

COc1cc2ncnc(Nc3ccc(F)c(Cl)c3)c2cc1OCCCN1CCOCC1 [gefitinib] (10 µM)
morphology score [1]: -0.249 | SARS-CoV-2 infection rate [2]: 112% (inactive)

CC(=O)S[C@@H]1CC2=CC(=O)CC[C@]2(C)[C@H]2CC[C@@]3(C)[C@@H](CC[C@@]34CCC(=O)O4)[C@H]12 [spironolactone] (10 µM)
morphology score [1]: 0.291 | SARS-CoV-2 infection rate [2]: 98.5% (inactive)

c1ccc(-c2ccc(C(c3ccccc3)n3ccnc3)cc2)cc1 (centres undefined) [bifonazole] (10 µM)
morphology score [1]: 0.407 | SARS-CoV-2 infection rate [2]: 79% (inactive)

O=C(Cc1cccc(OC(F)(F)F)c1)Nc1ccc(CCCCc2nnc(NC(=O)Cc3ccccn3)s2)nn1 (10 µM)
morphology score [1]: -0.0099 | SARS-CoV-2 infection rate [2]: 104% (inactive)

Cc1cc(OCc2nc(-c3ccccc3Cl)cs2)ccc1OCC(=O)O [GPR120-modulator-1] (10 µM)
morphology score [1]: -0.0706 | SARS-CoV-2 infection rate [2]: 100% (inactive)

Oc1cc2c(cc1O)[C@H](Cc1cccc3ccccc13)NCC2 (10 µM)
morphology score [1]: -0.102 | SARS-CoV-2 infection rate [2]: 119% (inactive)

Cc1c(C)c(NCC(=O)N(C)C2CCN(Cc3ccc(C(N)=O)cc3)CC2)c(C)c(C)c1N (10 µM)
morphology score [1]: 0.211 | SARS-CoV-2 infection rate [2]: 91% (inactive)

C#C[C@]1(O)CC[C@H]2[C@@H]3CCC4=CC(=O)CCC4=C3C=C[C@@]21CC [gestrinone] (10 µM)
morphology score [1]: 0.0853 | SARS-CoV-2 infection rate [2]: 103% (inactive)

Oc1ccc2c3c1O[C@H]1c4oc5ccccc5c4C[C@@]4(O)[C@@H](C2)N(CC2CC2)CC[C@]314 [naltriben] (10 µM)
morphology score [1]: -0.128 | SARS-CoV-2 infection rate [2]: 106% (inactive)

Cc1cc(F)c(Nc2ncnc3cc(OCc4ccccc4)ccc23)cc1O (10 µM)
morphology score [1]: 0.0561 | SARS-CoV-2 infection rate [2]: 99% (inactive)

O=C(O)P(=O)(O)O [foscarnet] (10 µM)
morphology score [1]: 0.202 | SARS-CoV-2 infection rate [2]: 98% (inactive)

COc1cc2c(cc1OC)[C@@H]1Cc3ccc(OC)c(OC)c3CN1CC2 [rotundine] (10 µM)
morphology score [1]: 0.0444 | SARS-CoV-2 infection rate [2]: 110% (inactive)

CC(=O)SC[C@@H](C)C(=O)N1CCC[C@H]1C(=O)N[C@@H](Cc1ccccc1)C(=O)O [alacepril] (10 µM)
morphology score [1]: 0.171 | SARS-CoV-2 infection rate [2]: 108% (inactive)

COc1ccc(-c2cc(=O)c3c(OC)c(OC)c(OC)c(OC)c3o2)cc1OC [nobiletin] (10 µM)
morphology score [1]: 0.322 | SARS-CoV-2 infection rate [2]: 110% (inactive)

CC(C)(CO)Cc1cc(C(C)(C)C)c(O)c(C(C)(C)C)c1 (10 µM)
morphology score [1]: -0.127 | SARS-CoV-2 infection rate [2]: 108% (inactive)

COC(=O)Nc1ccc(-c2nc(N3CCOCC3)c3cnn(C4CCN(C(=O)OC)CC4)c3n2)cc1 (0.833333 µM)
morphology score [1]: 0.00734 | SARS-CoV-2 infection rate [2]: 120% (inactive)

CO[C@@H](C)Cn1c(=O)n(C)c2cnc3ccc(-c4cncc(C(C)(C)O)c4)cc3c21 (10 µM)
morphology score [1]: -0.000833 | SARS-CoV-2 infection rate [2]: 112% (inactive)

CCOC(=O)CCC(=O)O[C@H]1[C@H](O[C@@H]2[C@@H](C)[C@H](O[C@H]3C[C@@](C)(OC)[C@@H](O)[C@H](C)O3)[C@@H](C)C(=O)O[C@H](CC)[C@@](C)(O)[C@H](O)[C@@H](C)C(=O)[C@H](C)C[C@@]2(C)O)O[C@H](C)C[C@@H]1N(C)C [erythromycin-ethylsuccinate] (10 µM)
morphology score [1]: -0.215 | SARS-CoV-2 infection rate [2]: 118% (inactive)

CN(C)CCc1c[nH]c2ccc(C[C@H]3COC(=O)N3)cc12 [zolmitriptan] (10 µM)
morphology score [1]: 0.127 | SARS-CoV-2 infection rate [2]: 92.5% (inactive)

CNC(=O)c1ccccc1Nc1cc(Nc2ccc(N3CCOCC3)cc2OC)ncc1C(F)(F)F (10 µM)
morphology score [1]: -0.0543 | SARS-CoV-2 infection rate [2]: 111% (inactive)

O[C@@H]1CO[C@H]2[C@@H]1OC[C@@H]2O [isosorbide] (10 µM)
morphology score [1]: 0.0141 | SARS-CoV-2 infection rate [2]: 112% (inactive)
